Most compounds without a hit are left out; they make up all but 14% or so of the library.
Giardia FBPA inh: blocks Giardia fructose-bisphosphate aldolase activity | AID 2451 | Potency, µM (titrated, usually from 59.6 µM), for inactives: top-dose activity, negative = inhibition, hits mostly inhibitors | 290,000 tested, 0.71% active | A8B2U2 | purified Giardia FBPA; note: potency is the fitted concentration of half-maximal effect; nearly all actives have a fitted effect of over 55% in size
Target sequence (A8B2U2 whole entry, looked up): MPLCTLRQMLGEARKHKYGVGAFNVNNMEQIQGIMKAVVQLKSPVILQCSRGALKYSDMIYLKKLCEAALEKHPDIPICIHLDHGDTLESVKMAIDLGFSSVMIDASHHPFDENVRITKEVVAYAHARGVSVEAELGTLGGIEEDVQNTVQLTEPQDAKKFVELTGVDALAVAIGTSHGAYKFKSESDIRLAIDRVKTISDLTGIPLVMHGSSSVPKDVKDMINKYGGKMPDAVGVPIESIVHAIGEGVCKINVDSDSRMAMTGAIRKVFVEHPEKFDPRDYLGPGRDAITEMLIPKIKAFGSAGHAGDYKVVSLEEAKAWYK
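40 nM FBPA preincubated 10 min at RT with compound (up to 57.5 uM final), then substrate plus GAPDH/TPI/NAD/arsenate coupling and diaphorase/resazurin added. Fluorescence read after 20 min at RT, 525/598 nm.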
Pf growth 96h: P. falciparum growth inhibition at 96 hour, primary screen for plastid delayed-death inhibitors | P. falciparum luciferase reporter growth, 96 h | Potency, µM (doses to about 28.7 µM), without a hit: at the top dose activity change, negative = inhibition, most hits filed as inhibitors | 320,000 tested, 6.9% active | AID 504834; note: potency is the fitted concentration of half-maximal effect
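Parasite growth measured via integrated firefly luciferase reporter in P. falciparum. Infected erythrocytes at 2% hematocrit, 0.05% parasitemia final were treated 96 hours at 37 C under 5% CO2, and luminescence was read.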
HCMV inh: inhibitors of human cytomegalovirus; HFF cells, HCMV-luciferase reporter, 72 h; stronger effect = lower value; activity change, negative = inhibition, % at 57.5 µM; 410,000 tested, 4.5% active; AID 1259415; in the data active = activity change below about -60%; inconclusive = no clear call, values can overlap the other calls; inactive = above about -39%
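Compounds were evaluated in HFFs infected with an HCMV luciferase reporter virus (MOI 1 PFU/cell). Luciferase in lysates collected 72 h post infection served as the replication measure.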
Sm TGR inh: blocks Schistosoma mansoni thioredoxin glutathione reductase; Q962Y6; purified TGR, DTNB reduction, TNB absorbance 405 nm; Potency, µM (titrated, usually from 114 µM), for the others: at the highest dose activity change, negative = inhibition, hits mostly inhibitors; 360,000 tested, 3% active; AID 485364; note: potency is the fitted concentration of half-maximal effect; nearly all actives have a fitted effect of over 60% in size
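First, TGR (20 nM dispensed) and NADPH were mixed with compound. Second, a 15 min room-temperature incubation followed. Third, further NADPH and then DTNB were added to start the reaction. Finally, TNB absorbance was monitored kinetically.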
Pf growth 48h: P. falciparum growth inhibition at 48 hours (one generation). P. falciparum luciferase growth in erythrocytes, 48 h. Potency, µM (highest dose often 28.7 µM), for inactives: top-dose activity change, negative = inhibition, actives largely listed as inhibitors. 310,000 tested, 5.9% active. AID 504832; note: potency is the fitted concentration of half-maximal effect
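Read-out is firefly luciferase luminescence from an integrated reporter in P. falciparum, so falling signal marks reduced parasite growth. Infected erythrocytes were at 2% hematocrit and 0.1% parasitemia (final) in Albumax-supplemented RPMI 1640.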
Starred values were filed as active, the others as inactive; ? = inconclusive; . = no result given; [ ] = dose if it differs, or a comment. Unless noted, calls come from the whole dose curve; as a rule, active = well fitted curve in the direction sought with a large enough effect; inconclusive = small, poorly fitted or top-dose-only effect, or another doubt; inactive = no such curve, though single readings can be large; an effect the other way counts as inactive or inconclusive. % is set by controls: 0 for no effect and ±100 for the full control effect.

SMILES	Giardia FBPA inh	Pf growth 96h	HCMV inh	Sm TGR inh	Pf growth 48h
Cc1ccc(-c2nnn(CC(=O)N(CC(=O)NCC3CCCO3)c3ccccc3)n2)o1 (centres undefined)	5%	-24%	11	-1%	-7%
O=C(Nc1ccccc1Cl)N1CCSc2ccccc21	0%	-11%	13	3%	1.5µM*
CCc1nc(CN(C)C(=O)C2CCC(=O)N(CCc3cccc(F)c3)C2)no1 (centres undefined)	.	9%	21	-25%	7%
Cc1cc(C)c(S(=O)(=O)NCC2CCC(C(=O)NCCCN3CCC(C)CC3)CC2)c(C)c1 (centres undefined)	-5%	8%	-16	0%	9.3µM*
COc1ccc(C(=O)c2coc3ccc(O)c(CN4CCCC4)c23)cc1	2%	?	13	2%	.
COc1ccc(-c2onc(C)c2C)cc1S(=O)(=O)NCc1ccc(C)o1	.	.	-71*	-17%	.
COc1ccc(Nc2nc(N3CCCCC3)nc(N3CCCCC3)n2)c(OC)c1	4%	-8%	-16	0%	14%
CC1(C)CC(NCCN2CCN(C3=CC(=C(C#N)C#N)CC(C)(C)C3)CC2)=CC(=C(C#N)C#N)C1	-2%	?	-63*	0%	?
CCn1c(SCC(=O)N2CCCCCC2)nc2c(c1=O)SCC2	.	5.9µM*	12	1%	-10%
CC1(c2ccccc2)CC(C)(C)N2C(=O)Cc3cccc1c32 (centres undefined)	-8%	42%[5.75 µM]	9	11%	15µM*
COc1oc(=O)c2cc(N)ccc2c1Cl	0%	.	.	.	.
CCCCn1c(-c2ccco2)nc2oc3ccccc3c(=O)c2c1=O	1%	9.3µM*	-35	-2%	?
OC(c1ccc(Cl)cc1)c1nnc(Nc2ccc(F)c(Cl)c2)s1 (centres undefined)	.	.	-63*	.	.
CN1CCN(c2ccc(S(=O)(=O)N3CCCCC3)cc2NC(=O)COc2cccc(Cl)c2)CC1	.	?	-14	-2%	10µM*
O=c1[nH]c(C2CCCN(S(=O)(=O)c3cccc(F)c3)C2)nc2c1nnn2Cc1ccccc1 (centres undefined)	-11%	?	-28	2%	7.4µM*
Cc1ccc(-c2nc(S(=O)(=O)c3ccc(C)cc3)c(N(C)C)o2)cc1	?	?	1	2.5µM*	2%
CCS(=O)(=O)c1ccc2oc(Nc3ccc(OC)cc3)nc2c1	-6%	69%	52	6%	65%
O=C(CNc1ccc(Br)cc1)Nc1ccc(S(=O)(=O)N2CCCC2)cc1	.	12µM*	34	-1%	9.3µM*
COc1ccc(-c2onc(C)c2C)cc1S(=O)(=O)NCC(C)c1ccccc1 (centres undefined)	.	.	-26	5%	.
Cc1cc(C)cc(C(=O)N2CCC3(CC2)NCCc2[nH]cnc23)c1	.	15%	-10	1%	1%
COc1cccc(CNC(=O)CSc2ccc(-c3ccccn3)nn2)c1	-22%	1%	-32	-9%	?
NC(=O)c1ccc(NC(=O)COC(=O)c2c3c(nc4ccccc24)/C(=C\c2cccs2)CCC3)cc1	-9%	-73%	-4	-7%	?
O=C(CN1C(=O)CC(c2ccc(F)cc2)=Nc2ccccc21)NCc1ccccc1Cl	.	.	-64*	-10%	.
COc1cc(OC)c(-c2c3cc(O)c(=O)cc-3oc3cc(O)c(O)cc23)cc1OC	?	3.7µM*	?	-8%	2.3µM*
CCCCn1c(N)c(N(CCOC)C(=O)C2CCN(S(=O)(=O)c3ccc(C)cc3C)CC2)c(=O)[nH]c1=O	.	?	-27	-5%	13µM*
SMILES	Giardia FBPA inh	Pf growth 96h	HCMV inh	Sm TGR inh	Pf growth 48h
O=C1Nc2ccccc2C(=O)N(Cc2ccccc2)C1C(=O)NC1CC1 (centres undefined)	.	.	-26	.	.
Cc1ccc(S(=O)(=O)c2c(N)n(NC(=O)c3ccco3)c3nc4ccccc4nc23)cc1	2%	?	2	0%	?
CN(C)CCCN(C(=O)c1ccco1)c1nc2ccc(Cl)cc2s1	-4%	-16%	-10	9%	0%
Cc1noc(C)c1-c1ccc(C(=O)NCc2cccc(Cl)c2)c2occc12	.	.	102	.	.
CCOC(=O)C1=C(C)N=C2SC(C)C(=O)N2C1c1ccc(C(=O)OC)cc1 (centres undefined)	4%	3.7µM*	47	-27%	3%
COc1ccc(NC(=O)CSCc2cc(=O)n3cc(C)sc3n2)cc1	.	41%	-13	-7%	11%
COc1ccc2cc(CN(Cc3ccco3)C(=S)NCC3CCCO3)c(=O)[nH]c2c1 (centres undefined)	-19%	0%	?	-27%[57.1 µM]	?
Cc1ccc(N2CC(C)Cn3c2nc2c3c(=O)n(Cc3cccc(Cl)c3)c(=O)n2C)cc1 (centres undefined)	.	.	6	-4%	.
Cc1cc(S(=O)(=O)NC2CCCCC2)ccc1OCC(=O)NCc1ccccn1	24%	?	19	-9%	13µM*
CCOC(=O)CN(C(=O)CSc1nnc(COc2ccc(OC)cc2)n1C)c1ccccc1	12%	12µM*	-18	-26%	?
COc1ccc(C(=O)N/N=C(\C)CC(=O)Nc2cccc(C(F)(F)F)c2)cc1	-27%	-13%	21	-6%	1%
O=C(c1cc([N+](=O)[O-])cc([N+](=O)[O-])c1)N(Cc1nnc(-c2ccccc2Cl)o1)C1CC1	-3%	12µM*	-29	-12%	?
Cc1ccccc1N1CC(c2nc3ccccc3n2CCC2CCCCC2)CC1=O (centres undefined)	.	.	?	-11%	.
Cc1ccc(O)c(C(=O)c2cnc3c(c2)c(C)nn3C)c1	-2%	8.3µM*	-17	-14%	?
COc1ccc2sc(N(CCCN(C)C)C(=O)c3ccc(S(=O)(=O)N4CCc5ccccc5C4)cc3)nc2c1	.	?	-98*	-4%	?
c1ccc(-c2nnc3nc(N4CCCCC4)nc(N4CCCCC4)n23)cc1	.	.	9	.	.
COc1cccc(NC(=O)c2ccc3c(O)c(S(=O)(=O)c4ccccc4)c(=O)[nH]c3c2)c1	?	-9%	-63*	-10%	27%
CCN(CC)CCNc1nc2c(c(=O)[nH]c(=O)n2C)n1CC(O)COc1ccc(Cl)cc1Cl (centres undefined)	0%	12µM*	-15	0%	?
Oc1ccc(C=NNC(=S)Nc2cccnc2)nc1	.	.	-69*	.	.
O=[N+]([O-])c1nn(-c2ccc3c(c2)OCCO3)n(O)c1=NC1CCCCCC1	-11%	5%	?	35µM*	.
CCC12C=C(/C=C/c3ccccc3)C(CC)(C1)C(c1ccccc1)CC2=O (centres undefined)	0%[12.9 µM]	.	.	.	.
CCn1c(SCC(=O)Nc2nccs2)nnc1-c1ccc(S(=O)(=O)N2CCCCCC2)cc1	8%	-7%	-32	2%	.
O=C(COc1ncnc2ccccc12)Nc1cc([N+](=O)[O-])ccc1F	0%	5.2µM*	0	0%	3%
O=C(O)C1=C[C@H](c2ccc(C(F)(F)F)cc2)C[C@H](OCc2ccc(CO)cc2)O1	17%	0%	0	50µM*	3%
CCc1ccc(OCCNc2cc(N3CCNC(C)C3)ccc2[N+](=O)[O-])cc1 (centres undefined)	.	?	-3	-2%	4.7µM*
